Source: PubChem BioAssay AID1305 (SRMLSC, 2008)
Hit rate of the full screen: of about 1,200 compounds, fewer than 10 were called active. These entries were drawn from the full list. Unmarked numbers belong to inactive results. No rule for the calls is given here.

experiment: sensitized control strain growth on 5-FOA – S. cerevisiae, OD615, counter-screen for RAM network inhibitor project, dose response (AID 1305);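 also: plate controls were vehicle for no effect and reference inhibitor for full effect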; conditions: S. cerevisiae efflux-deficient reporter strain, 5-FOA growth OD615, 2 days, hits give high values; at 100 µM unless noted

Row | SMILES | max inhibition
1 | CCC(C)(C)c1ccc(Oc2ccc(NC(=O)COC(=O)C3=COCCO3)cc2)cc1 | 1.41%
2 | Cc1ccccc1CSCCNC(=O)c1ccc(N(C)S(=O)(=O)c2ccccc2)cc1 | 3.2%
3 | Fc1ccc(-n2c(Cc3ccccc3)nnc2SCc2nc(-c3ccc(Cl)cc3)no2)cc1 | 1.1% [setting not given]
4 | COCCN(C(=O)C(C)C)c1nnc(-c2ccc(C(C)(C)C)cc2)s1 | 1.87% [at 50 µM]
5 | COc1ccc(/C=C(\NC(=O)c2ccc(OCC(C)C)cc2)C(=O)OCc2ccco2)cc1 | 3.48%
6 | O=C(COC(=O)/C(=C/c1cccs1)c1cccs1)NCc1ccccc1Cl | 1.81% [at 25 µM]
7 | Cc1c(N=Nc2ccc(N(C)C)cc2)c(=O)n(-c2ccccc2)n1C | 20%
8 | CN(C)S(=O)(=O)c1cccc(NC(=O)COC(=O)C2(c3ccccc3F)CCCC2)c1 | 1.8% [at 50 µM]
9 | CCOC(=O)c1sc2nc(CSCC(=O)OCc3ccc(C(=O)OC)o3)[nH]c(=O)c2c1C | 2.47% [at 50 µM]
10 | CCN=C1S/C(=C\c2cc(Br)ccc2OCC(=O)OCC)C(=O)N1CC | 3.82% [at 50 µM]
11 | Cc1cccc(-n2c(SCC(=O)Nc3cccc(S(=O)(=O)NC4=NCCCCC4)c3)nc3ccccc3c2=O)c1C | 2.12% [setting not given]
12 | c1ccc(-c2csc(N3CCc4ccccc4C3)n2)cc1 | 4.47%
13 | O=C(COC(=O)/C=C/c1nc2ccccc2s1)Nc1ccccc1Oc1ccccc1 | 1.95% [at 1.563 µM]
14 | O=C(OCc1ccc(Br)cc1)c1cccc(-c2nnc(-c3ccccc3)o2)c1 | 3.97% [at 50 µM]
15 | CC(=O)c1c(Nc2ccccc2)sc(C(=O)c2ccccc2)c1C | 4.16% [at 50 µM]
16 | CCCSc1nc(NCc2ccco2)c2c3c(sc2n1)COC(C)(CC)C3 (stereo not drawn) | 4.05% [at 50 µM]
17 | Cc1ccc(NC2=C(Cl)C(=O)OC2OC(=O)c2ccccc2C)cc1 (stereo not drawn) | 1.91% [at 50 µM]
18 | Cc1cc(C)cc(NC(=O)CSCc2cnn(-c3ccccc3)c2-n2cccc2)c1 | 6.62%
19 | COC(=O)CCCCCN1C(=O)NC(c2ccc(-c3ccccc3)cc2)C(C(=O)OCc2ccccc2)=C1C (stereo not drawn) | 4.42% [at 25 µM]
20 | O=C(NCc1ccccc1)C1=C[C@@H](c2ccc(C(F)(F)F)cc2)C[C@@H](OCc2ccc(CO)cc2)O1 | 3.48%
21 | Cc1ccc(N=Nc2c(C)[nH]n(-c3ccccc3)c2=O)cc1 | 1.87% [at 50 µM]
22 | COC(=O)c1sccc1NC(=O)c1csc2c1CCCC2 | 4.49% [at 25 µM]
23 | CC(O)C(NS(=O)(=O)c1ccc(Cl)cc1)C(=O)OCc1cc([N+](=O)[O-])cc2c1OCOC2 (stereo not drawn) | 1.67%
24 | COc1ccc(Cl)cc1NC(=O)NC(C)C(C)(C)C (stereo not drawn) | 1.97% [setting not given]

Row | SMILES | max inhibition
25 | CCOC(=O)CC(=O)CSc1nc(-c2ccccc2)cc(-c2ccc(Cl)cc2)c1C#N | 1.73% [setting not given]
26 | C=CCOC(=O)C1=C(C)NC(SCC(=O)OCC)=C(C#N)C1c1ccc(C)cc1 (stereo not drawn) | 4.12%
27 | CCCCn1ccnc1C(=O)c1cccc(S(=O)(=O)N2c3ccccc3CC2C)c1 (stereo not drawn) | 3.37%
28 | CN(c1ccccc1)c1ccc(/C=c2\s/c(=C(/C#N)C(=O)C(C)(C)C)n(Cc3ccco3)c2=O)cc1 | 4.2% [at 25 µM]
29 | N/C(Cc1ccc([N+](=O)[O-])cc1)=N\OC(=O)COc1ccc2ccccc2c1 | 1.6%
30 | COc1ccc(/C(C)=N/Nc2cc(C(F)(F)F)ccc2Cl)c(OC)c1 | 2.82%
31 | Cc1cc2ccccc2n1CCNC(=O)COc1ccc2ccccc2c1 | 4.22%
32 | N#C/C(=C\C1=C(N2CCOCC2)C(=C\c2ccccc2)/CC1)C(=O)Nc1ccccc1F | 1.39% [setting not given]
33 | COc1ccc(O[C@H]2C=C[C@@H](c3ccccc3)O[C@@H]2CO/N=C/C[C@@H]2C=C[C@H](OC(C)=O)[C@@H](COC(C)=O)O2)cc1 | 1.15% [setting not given]
34 | O=C(COC(=O)CCCNC(=O)c1ccc(Cl)cc1)Nc1cc(Cl)ccc1Cl | 3.65%
35 | COc1c(Br)cc2c(C)c(C(=O)N3CCOCC3)oc2c1Br | 1.57% [setting not given]
36 | CCC1C/C(=C/c2cccs2)C(=O)/C(=C/c2cccs2)C1 (stereo not drawn) | 6.29%
37 | CCc1nc(Nc2ccc3nccnc3c2)c2oc3ccccc3c2n1 | 13.2%
38 | Oc1c(Cl)cc(Cl)c(Cl)c1Cc1c(O)c(Cl)cc(Cl)c1Cl | 0.89% [setting not given]
39 | O=C(CCC(=O)OCc1cccc(C(=O)Oc2ccccc2)c1)Nc1cccc2ccccc12 | 2.95% [at 12.5 µM]
40 | O=C1/C(=C/c2ccc3c(c2)OCO3)CCC/C1=C\c1ccc2c(c1)OCO2 | 4.85% [at 50 µM]
41 | CCOC(=O)CSC1=C(C#N)C(c2ccco2)C(C(=O)OCc2ccccc2)=C(C)N1 (stereo not drawn) | 1.67%
42 | Cc1ccc(S(=O)(=O)c2c(N)n(C)c3nc4ccccc4nc23)cc1 | 4.57%
43 | CCC(C(=O)OCC(=O)Nc1c(Cl)cc(Cl)cc1Cl)c1ccccc1 (stereo not drawn) | 2.14% [setting not given]
44 | C=CCO/N=C(\C)c1c(O)c(C)c(-c2ccccc2)n(-c2ccccc2)c1=O | 3.26%
45 | COc1ccc2c(c1)CCc1c(C(=O)N3CCc4ccccc4C3)noc1-2 | 1.6% [setting not given]
46 | CCOc1ccc(CN(Cc2ccco2)C(c2cccs2)c2nnnn2C(C)(C)C)cc1 (stereo not drawn) | 4.45%
47 | Cc1ccc(C(=O)/C=C/c2c(C)nn(-c3ccccc3)c2Cl)cc1 | 7.53%
48 | CCCCC(C(=O)OCC(=O)c1ccc(OC)cc1)N1C(=O)c2ccccc2C1=O (stereo not drawn) | 4.61%
